We go through 32 molecules from PubChem BioAssay (NCATS).

Results filed as inconclusive are left out. Entries that show only a call come without a potency. Values without a mark were called inactive. Calls of active or inactive are those of the source. Calls follow the shape of the dose curve; as a rule, active = well fitted curve in the direction sought with a large enough effect; inconclusive = small, poorly fitted or top-dose-only effect, or another doubt; inactive = no such curve, though single readings can be large; an effect the other way counts as inactive or inconclusive.

A short description of experiment [1]: P-glycoprotein substrates identified in KB-8-5-11 adenocarcinoma cell line, qHTS therapeutic library screen (AID 1346987). Also: nearly all actives have a fitted effect of over 65% in size. The method in brief:
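Human cervical adenocarcinoma KB-8-5-11 cells, selected in colchicine to over-express P-gp and assayed without it, were exposed for 72 h to titrated compounds. An ATP-based luminescent viability signal gave AC50.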

Experiment [2] relates to Zika virus NS2B-NS3 protease (linked construct). Put plainly: Primary screen NINDS Rhodamine qHTS for Zika virus inhibitors (AID 1347160). Also: nearly all actives have a fitted effect of over 55% in size. Also: potency is read from the fitted curve at half-maximal effect. The method in brief:
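Rhodamine110-peptide cleavage (1.5 µM substrate) by 25 nM linked NS2B-NS3 enzyme at pH 8.0 (Tris, Tween 20), after 15 min RT preincubation with compounds; 15-min fluorescence change normalized to controls and Hill-fitted.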

On to `COC(=O)[C@H](c1ccccc1Cl)N1CCC2SC(=O)C=C2C1` (some centres undefined), for which the Potency entry in experiment [1] and in experiment [2] was “inactive” throughout.
With `C[C@H]1CCN2C[C@]34C[C@@]5(C(=O)Nc6c5ccc5c6OC=CC(C)(C)O5)C(C)(C)C3C[C@]12C(=O)N4C` (some centres undefined), the Potency entry in experiment [1] and in experiment [2] was “inactive” in each case.
Take `CC(C)Oc1ccc(-c2nc(-c3cccc4c3CCC4NCCC(=O)O)no2)cc1C#N` (centres undefined): the Potency result in experiment [1] and in experiment [2] was “inactive” in each case.
In the case of `CC1(C)CC[C@]2(C(=O)O)CC[C@]3(C)C(=CCC4[C@@]5(C)CC[C@H](O)C(C)(C)C5CC[C@]43C)C2C1` (some centres undefined), the Potency result in experiment [1] and in experiment [2] was “inactive” each time.
As to `C=C(C(=O)O)[C@H]1C[C@]2(C)C(=O)CC[C@]23O[C@H]1C[C@@H]3C`, the Potency entry in experiment [1] and in experiment [2] was “inactive” each time.
On to `C/C=C(/C)C(=O)OC1C(OC(C)=O)C23C(O)OC4(CCC5C6(C)CCC(OC7OC(C(=O)O)C(O)C(OC8OC(CO)C(O)C(O)C8OC8OC(C)C(O)C(O)C8OC8OCC(O)C(O)C8O)C7OC7OC(CO)C(O)C(O)C7O)C(C)(C)C6CCC5(C)C4(C)CC2OC(C)=O)C3CC1(C)C` (centres undefined), for which the outcome in experiment [1] was “inactive [at 9.29 µM]”. Further, the Potency result in experiment [2] was “inactive”.
Regarding `CO[C@H]1c2cc(C(C)C)c(O)c(O)c2[C@@]23CCCC(C)(C)C2[C@@H]1OC3=O` (some centres undefined), the Potency entry in experiment [1] and in experiment [2] was “inactive” in each case.
Turning to `C=C1CC/C=C(/CO)C(=O)C[C@@H]2[C@@H]1C[C@@]2(C)COC(C)=O`, the Potency entry in experiment [1] and in experiment [2] was “inactive” throughout.
Take `CC(=O)O[C@@H]1C(O)C[C@@]2(C)C(CC[C@@H](C)C23Cc2c(O)cc4c(c2O3)CNC4=O)C1(C)C` (some centres undefined): the Potency result in experiment [1] and in experiment [2] was “inactive” in each case.
As for `COc1ccc(OC2OC(CO[C@@H]3O[C@@H](C)[C@H](O)[C@@H](O)[C@H]3O)C(O)C(O)C2O)cc1OC` (some centres undefined), the Potency entry in experiment [1] and in experiment [2] was “inactive” in each case.
On to `C/C1=C\CC[C@]2(C)O[C@H]2C(=O)c2c(C)coc2C1`, for which the Potency entry in experiment [1] and in experiment [2] was “inactive” in each case.
In the case of `CC(=O)/C=C/C1(O)C(C)=CC(=O)CC1(C)C` (centres undefined), the Potency result in experiment [1] and in experiment [2] was “inactive” each time.
As for `C=C1CC/C=C(/C(=O)O)CCC2C1CC2(C)C` (centres undefined), the Potency entry in experiment [1] and in experiment [2] was “inactive” each time.
In the case of `C/C=C/C=C/C=C/C(=O)OC1C=C2C(O)OC(=O)[C@]2(O)[C@@]2(C)CCCC(C)(C)[C@H]12` (some centres undefined), the Potency entry in experiment [1] is “inactive”. Moreover, the Potency in experiment [2] is 12.6 µM (active).
Taken in the same sequence, the figures for `C=CCc1cc(OC)c(OC(C)C(O)c2ccc(O)c(OC)c2)c(OC)c1` (centres undefined) were “inactive” and “inactive”.
Taken in the same sequence, the figures for `CC1=C2CC(O)(C(C)(C)O)C(O[C@@H]3O[C@H](CO)[C@@H](O)[C@H](O)[C@H]3O)CC(C)C2CC1=O` (some centres undefined) were “inactive” and “inactive”.
Taken in the same sequence, the figures for `COc1ccc(-n2c(=O)[nH]c3cc(C(=O)NCc4ccc(Cl)cc4)sc3c2=O)nc1OC` were “inactive” and “inactive”.
For the molecule `CC/C=C\C(O)C(O)C1=C(C)C(=O)C2(O1)C(=O)NC(OC)(C(=O)c1ccccc1)C2O` (centres undefined), the Potency entry in experiment [1] and in experiment [2] was “inactive” throughout.
As for `C/C=C1\[C@H](O[C@@H]2O[C@H](CO)[C@@H](O)[C@H](O)[C@H]2O)OC=C(C(=O)OCCc2ccc(O)cc2)[C@H]1CC(=O)OCCc1ccc(O)cc1`, the Potency result in experiment [1] and in experiment [2] was “inactive” throughout.
Take `Cn1c2ccc(NC(=O)c3ccccc3)cc2c(=O)n2nc(C(=O)O)cc12`: the Potency result in experiment [1] and in experiment [2] was “inactive” throughout.
As for `CC1CCC2(C(=O)O)CCC3(C)C(=CCC4C5(C)C[C@@H](O)[C@@H](O)C(C)(CO)C5CCC43C)C2C1(C)O` (some centres undefined), the Potency entry in experiment [1] and in experiment [2] was “inactive” throughout.
Take `CC/C=C\CC1C(CC(=O)O)CCC1OC1OC(CO)C(O)C(O)C1O` (centres undefined): the Potency entry in experiment [1] and in experiment [2] was “inactive” each time.
`C/C(=C\CCC(C)(C)O)CCO[C@@H]1O[C@H](CO[C@@H]2O[C@@H](C)[C@H](O)[C@@H](O)[C@H]2O)[C@@H](O)[C@H](O)[C@H]1O`: the Potency result in experiment [1] and in experiment [2] was “inactive” each time.
As for `CC1=CC(=O)C(=C(C)C)CC2C(C)(O)CCC12O` (centres undefined), the Potency entry in experiment [1] and in experiment [2] was “inactive” in each case.
Consider `CC(C)(O)C1CC=C(C(=O)OC[C@H]2O[C@@H](OC(=O)C3=CCC(C(C)(C)O)CC3)[C@H](O)[C@@H](O)[C@@H]2O)CC1` (some centres undefined), for which the Potency result in experiment [1] and in experiment [2] was “inactive” throughout.
Consider `CC(=O)NC1C(OC2CCC3(C)C(CCC4(C)C3CC=C3C5CC(C)(C)CCC5(C(=O)O)C(O)CC34C)C2(C)C)OC(CO)C(O)C1O` (centres undefined), for which the Potency entry in experiment [1] and in experiment [2] was “inactive” each time.
Take `CC(C)c1ccc2c(c1)C(=O)CC1C(C)(C(=O)O)CCCC21C` (centres undefined): the Potency result in experiment [1] and in experiment [2] was “inactive” each time.
With `CC1=CC2=C(C)C(=O)C(C)(O)C(O)C2CO1` (centres undefined), the Potency entry in experiment [1] and in experiment [2] was “inactive” each time.
Regarding `CC(=O)c1c(C)cccc1O[C@@H]1O[C@H](CO)[C@@H](O)[C@H](O)[C@H]1O`, the Potency result in experiment [1] and in experiment [2] was “inactive” in each case.
Regarding `COc1cc(C(O)C2COC(c3ccc(OC4OC(CO)C(O)C(O)C4O)c(OC)c3)C2CO)ccc1O` (centres undefined), the Potency result in experiment [1] and in experiment [2] was “inactive” in each case.
`C=C1C(O)CC2C(C(=O)O)=COC(OC3OC(CO)C(O)C(O)C3OC(=O)/C=C\c3ccc(O)cc3)C12` (centres undefined): the Potency result in experiment [1] and in experiment [2] was “inactive” each time.
As for `COc1ccc(C(=O)OC2C3C=COC(OC4OC(CO)C(O)C(O)C4O)C3C3(CO)OC23)cc1OC` (centres undefined), the Potency entry in experiment [1] and in experiment [2] was “inactive” each time.
